This passage reports inhibition results from ChEMBL document CHEMBL1961873, “Compounds: GSK PKIS; Assays: Nanosyn kinase panel” (2012).

Experiment [1] concerns the target T1, Aurora kinase A (Homo sapiens) (UniProt O14965).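 Further: values are mean percent inhibition.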
T1 sequence (whole entry): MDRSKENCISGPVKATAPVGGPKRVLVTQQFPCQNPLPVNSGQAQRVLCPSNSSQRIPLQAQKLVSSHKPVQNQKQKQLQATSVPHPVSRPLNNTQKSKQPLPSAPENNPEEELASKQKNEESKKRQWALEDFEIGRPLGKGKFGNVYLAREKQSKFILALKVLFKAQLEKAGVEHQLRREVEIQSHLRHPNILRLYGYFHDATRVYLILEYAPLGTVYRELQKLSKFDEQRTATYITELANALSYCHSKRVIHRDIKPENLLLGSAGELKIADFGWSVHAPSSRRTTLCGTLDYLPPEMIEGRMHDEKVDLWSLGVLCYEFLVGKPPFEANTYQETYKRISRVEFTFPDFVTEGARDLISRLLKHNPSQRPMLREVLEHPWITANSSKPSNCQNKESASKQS
To be noted: at 1 µM.

The target of experiment [2] is Aurora kinase B (Homo sapiens) (UniProt Q96GD4). To be noted: at 0.1 µM.
Sequence of Aurora kinase B (Homo sapiens) (Q96GD4 whole entry): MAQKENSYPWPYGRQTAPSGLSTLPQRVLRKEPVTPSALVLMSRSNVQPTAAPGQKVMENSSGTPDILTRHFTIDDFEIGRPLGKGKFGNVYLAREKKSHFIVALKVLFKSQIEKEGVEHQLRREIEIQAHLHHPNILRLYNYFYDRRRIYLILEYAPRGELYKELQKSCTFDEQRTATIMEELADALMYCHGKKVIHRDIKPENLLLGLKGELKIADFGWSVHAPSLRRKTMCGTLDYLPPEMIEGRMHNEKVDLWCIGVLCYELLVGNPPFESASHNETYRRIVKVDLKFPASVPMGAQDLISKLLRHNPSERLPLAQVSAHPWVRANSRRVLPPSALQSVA
Experiment [3] has the same target. Conditions: at 1 µM.
In experiment [4] the target is T2, Aurora kinase C (Homo sapiens) (UniProt Q9UQB9).
T2 sequence (whole entry): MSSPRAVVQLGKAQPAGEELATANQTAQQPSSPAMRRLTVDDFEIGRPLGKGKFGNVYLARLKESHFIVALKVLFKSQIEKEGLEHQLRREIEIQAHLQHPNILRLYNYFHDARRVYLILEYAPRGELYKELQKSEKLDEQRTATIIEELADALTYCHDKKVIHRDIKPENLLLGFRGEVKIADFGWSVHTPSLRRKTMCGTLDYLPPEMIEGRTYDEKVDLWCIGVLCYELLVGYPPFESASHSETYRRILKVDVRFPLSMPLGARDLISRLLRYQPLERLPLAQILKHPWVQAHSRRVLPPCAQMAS
Conditions: at 0.1 µM.

The target of experiment [5] is T2, Aurora kinase C (Homo sapiens). Conditions: at 1 µM.
The target of experiment [6] is Serine/threonine-protein kinase 10 (Homo sapiens) (UniProt O94804). To be noted: at 0.1 µM.
Sequence of Serine/threonine-protein kinase 10 (Homo sapiens) (O94804 whole entry, looked up): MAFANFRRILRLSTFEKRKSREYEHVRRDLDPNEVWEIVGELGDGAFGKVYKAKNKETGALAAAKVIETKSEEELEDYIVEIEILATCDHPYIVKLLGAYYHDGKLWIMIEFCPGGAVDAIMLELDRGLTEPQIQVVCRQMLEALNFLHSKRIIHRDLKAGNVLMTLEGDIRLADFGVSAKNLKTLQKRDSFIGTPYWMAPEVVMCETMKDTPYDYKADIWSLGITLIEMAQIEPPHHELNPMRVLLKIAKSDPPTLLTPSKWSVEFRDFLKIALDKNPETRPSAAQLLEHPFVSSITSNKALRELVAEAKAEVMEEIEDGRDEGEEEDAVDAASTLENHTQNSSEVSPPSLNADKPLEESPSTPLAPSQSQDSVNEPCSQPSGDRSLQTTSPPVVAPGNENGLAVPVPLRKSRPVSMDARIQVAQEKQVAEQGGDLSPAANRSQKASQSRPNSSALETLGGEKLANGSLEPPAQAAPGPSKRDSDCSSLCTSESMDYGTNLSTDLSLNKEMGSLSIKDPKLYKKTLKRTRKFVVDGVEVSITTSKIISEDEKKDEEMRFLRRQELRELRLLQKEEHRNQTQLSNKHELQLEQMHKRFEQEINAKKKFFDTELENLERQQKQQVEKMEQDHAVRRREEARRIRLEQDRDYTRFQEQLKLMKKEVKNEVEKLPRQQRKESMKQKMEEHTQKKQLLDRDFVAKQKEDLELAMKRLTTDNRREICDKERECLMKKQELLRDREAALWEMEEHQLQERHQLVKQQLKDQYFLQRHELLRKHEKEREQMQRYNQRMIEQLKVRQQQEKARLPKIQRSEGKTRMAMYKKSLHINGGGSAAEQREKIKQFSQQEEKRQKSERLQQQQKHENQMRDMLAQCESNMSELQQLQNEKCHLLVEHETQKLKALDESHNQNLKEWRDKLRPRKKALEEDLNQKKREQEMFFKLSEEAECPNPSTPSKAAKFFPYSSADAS
The target is the same in experiment [7]. To be noted: at 1 µM.
Experiment [8] deals with T3, Mitogen-activated protein kinase kinase kinase kinase 2 (Homo sapiens) (UniProt Q12851).
T3 sequence (whole entry): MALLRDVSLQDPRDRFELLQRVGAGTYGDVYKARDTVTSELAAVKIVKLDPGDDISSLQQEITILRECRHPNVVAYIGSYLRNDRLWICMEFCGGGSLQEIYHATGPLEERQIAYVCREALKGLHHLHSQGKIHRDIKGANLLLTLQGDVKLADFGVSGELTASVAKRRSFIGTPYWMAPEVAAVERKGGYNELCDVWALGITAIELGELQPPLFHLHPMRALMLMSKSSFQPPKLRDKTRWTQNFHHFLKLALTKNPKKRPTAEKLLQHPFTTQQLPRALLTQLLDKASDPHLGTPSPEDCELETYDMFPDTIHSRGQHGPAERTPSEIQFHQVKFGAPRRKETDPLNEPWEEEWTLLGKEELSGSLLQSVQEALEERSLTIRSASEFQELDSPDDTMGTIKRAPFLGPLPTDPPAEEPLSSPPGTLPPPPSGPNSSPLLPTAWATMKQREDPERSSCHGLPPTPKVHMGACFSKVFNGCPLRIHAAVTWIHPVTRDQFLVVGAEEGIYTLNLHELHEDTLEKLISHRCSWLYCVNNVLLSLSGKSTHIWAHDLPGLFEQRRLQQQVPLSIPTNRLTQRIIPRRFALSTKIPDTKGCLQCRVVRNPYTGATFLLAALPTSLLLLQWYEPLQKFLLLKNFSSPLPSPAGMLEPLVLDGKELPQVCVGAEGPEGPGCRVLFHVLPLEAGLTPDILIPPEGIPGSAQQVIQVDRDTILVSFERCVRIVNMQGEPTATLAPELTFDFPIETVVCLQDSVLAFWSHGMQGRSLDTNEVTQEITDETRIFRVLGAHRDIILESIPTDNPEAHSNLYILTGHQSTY
To be noted: at 0.1 µM.

Experiment [9] concerns the target T3, Mitogen-activated protein kinase kinase kinase kinase 2 (Homo sapiens). Conditions: at 1 µM.
Experiment [10] has as its target Mitogen-activated protein kinase kinase kinase kinase 4 (Homo sapiens) (UniProt O95819). To be noted: at 0.1 µM.

Sequence of Mitogen-activated protein kinase kinase kinase kinase 4 (Homo sapiens) (O95819 2-1239 limits assumed): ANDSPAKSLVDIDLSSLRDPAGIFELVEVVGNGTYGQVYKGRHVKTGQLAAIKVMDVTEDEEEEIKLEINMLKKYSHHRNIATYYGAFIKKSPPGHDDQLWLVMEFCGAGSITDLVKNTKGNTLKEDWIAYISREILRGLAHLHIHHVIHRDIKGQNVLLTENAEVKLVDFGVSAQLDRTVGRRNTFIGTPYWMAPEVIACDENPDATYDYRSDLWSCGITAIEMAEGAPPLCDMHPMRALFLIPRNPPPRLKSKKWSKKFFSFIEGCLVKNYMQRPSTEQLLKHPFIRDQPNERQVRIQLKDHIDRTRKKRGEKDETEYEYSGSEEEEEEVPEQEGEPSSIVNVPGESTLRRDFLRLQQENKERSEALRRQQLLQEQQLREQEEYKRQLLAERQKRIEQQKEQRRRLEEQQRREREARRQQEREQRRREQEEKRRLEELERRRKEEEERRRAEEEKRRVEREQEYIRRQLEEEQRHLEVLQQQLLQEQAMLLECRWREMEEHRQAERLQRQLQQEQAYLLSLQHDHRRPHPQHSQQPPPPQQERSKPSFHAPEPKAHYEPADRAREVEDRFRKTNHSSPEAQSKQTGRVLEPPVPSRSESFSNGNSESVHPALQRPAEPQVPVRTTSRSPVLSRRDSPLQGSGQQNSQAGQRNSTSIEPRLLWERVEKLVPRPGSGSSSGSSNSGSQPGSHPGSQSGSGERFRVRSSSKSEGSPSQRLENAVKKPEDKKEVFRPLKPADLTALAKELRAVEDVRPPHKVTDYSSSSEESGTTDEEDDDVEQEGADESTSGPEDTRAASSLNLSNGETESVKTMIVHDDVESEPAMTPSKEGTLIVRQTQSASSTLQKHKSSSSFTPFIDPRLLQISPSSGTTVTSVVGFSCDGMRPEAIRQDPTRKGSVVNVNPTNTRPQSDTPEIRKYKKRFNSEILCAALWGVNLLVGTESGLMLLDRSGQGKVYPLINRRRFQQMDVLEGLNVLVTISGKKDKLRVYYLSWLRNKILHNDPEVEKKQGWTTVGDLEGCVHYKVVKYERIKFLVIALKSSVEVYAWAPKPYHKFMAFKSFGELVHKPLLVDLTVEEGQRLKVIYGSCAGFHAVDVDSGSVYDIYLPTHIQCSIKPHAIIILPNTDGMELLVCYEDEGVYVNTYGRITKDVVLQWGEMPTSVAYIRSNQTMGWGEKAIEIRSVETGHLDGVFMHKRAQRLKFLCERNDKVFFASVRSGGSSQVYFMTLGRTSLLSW

For the compound `Fc1cccc(COc2ccc(Nc3ncnc4cc(-c5ccc[nH]5)sc34)cc2Cl)c1`, the inhibition (commonly the relative decrease from the control value, in per cent) in experiment [1] is 7.53%; in experiment [2], 0.54%; in [3], 13.2%; in [4] it was -2.76%; in experiment [5], -2.08%; in experiment [6], 2.11%. Also, the inhibition was determined as 11.9% in [7], 0.55% in experiment [8], 4.58% in [9] and 5.64% in [10].
Take `COc1ccc(-c2coc3ncnc(N)c23)cc1`: the inhibition in experiment [1] was determined as 7.06%; in [2], 3.4%; in experiment [3] it was 8.81%; in experiment [4] it was 1.56%; in experiment [5] it was 15.3%; in experiment [6] it was 3.11%. The inhibition in [7] amounted to 8.06%; in experiment [8] it was 1.83%; in experiment [9], 6.08%; in [10] it was 4.43%.
In the case of `NS(=O)(=O)c1ccc(N/N=C2\C(=O)Nc3ccc(C(=O)NCCc4c[nH]cn4)cc32)cc1`, the inhibition came out at 41.2% in experiment [1]; 6% in experiment [2]; 26.8% in [3]; 3.9% in experiment [4]; 31.5% in experiment [5]; 3.71% in experiment [6]. Further, the inhibition in [7] was 8.99%; in [8], 1.62%; in [9] it was 6.59%; in [10], 10.5%.
For `CN1CCC(C(=O)Nc2n[nH]c3nnc(-c4ccccc4)cc23)CC1`, the inhibition in experiment [1] was 8.78%; in experiment [2] it was 3.81%; in experiment [3] it was 9.47%; in experiment [4], 4.39%; in [5] it was -2.07%; in experiment [6], 8.49%. The inhibition is 9.99% in experiment [7], 0.73% in [8], 3.35% in experiment [9] and 6.6% in experiment [10].
Consider `Cc1nnc(-c2ccc(C)c(-c3ccc(C(=O)Nc4cccc(C#N)c4)cc3)c2)o1`, for which the inhibition was 5.96% in experiment [1]; 2.83% in experiment [2]; 4.74% in [3]; 1.31% in experiment [4]; -2.81% in experiment [5]; 4.18% in [6]. The inhibition in experiment [7] was 5.45%; in experiment [8], -0.38%; in [9] it was 2.09%; in experiment [10] it was 5.31%.
On to `Nc1ncnc2occ(-c3ccc(NC(=O)Nc4cc(C(F)(F)F)cc(C(F)(F)F)c4)cc3)c12`, for which the inhibition in experiment [1] came to 46%; in [2], 10.6%; in experiment [3] it was 44.5%; in [4], 1.5%; in [5], 79.7%; in experiment [6], 9.76%. Further, the inhibition in [7] came out at 29%; in experiment [8], 15.7%; in experiment [9] it was 48.9%; in [10], 2.54%.
Turning to `COc1cc2ncn(-c3cc(OCc4ccccc4Cl)c(C(N)=O)s3)c2cc1OC`, the inhibition in experiment [1] turned out to be 23.5%; in experiment [2], 4.78%; in experiment [3], 29.9%; in experiment [4] it was 2.35%; in experiment [5] it was 40.5%; in experiment [6], 67.3%. The inhibition in experiment [7] was 99%; in experiment [8] it was 7%; in experiment [9], 30.8%; in experiment [10] it was 13.9%.
`CCCN1CCC(Oc2cc(Nc3nc(Nc4cccc(F)c4C(N)=O)c4cc[nH]c4n3)c(OC)cc2Cl)CC1`: the inhibition was 5.9% in experiment [1]; 3.16% in experiment [2]; 6.47% in experiment [3]; 2.93% in [4]; -1.8% in experiment [5]; -0.06% in experiment [6]. In addition, the inhibition in [7] is 7.28%; in [8], 1.26%; in experiment [9], 9.17%; in experiment [10], -0.01%.
In the case of `COc1ccc(COc2ccc(Cc3cnc(N)nc3N)cc2OC)cc1`, the inhibition in experiment [1] worked out at 2.3%; in [2], 3.53%; in experiment [3] it was 4.95%; in [4], 2.97%; in [5], 16.2%; in [6], 5.28%. For the same compound, the inhibition in [7] was determined as 7.31%; in [8], 3.72%; in [9], 3.99%; in experiment [10], 0.34%.
`NS(=O)(=O)c1cccc(-c2ccc3c(NC(=O)C4CC4)n[nH]c3c2)c1`: the inhibition is 14.4% in [1]; 1.82% in experiment [2]; 1.24% in experiment [3]; -1.44% in experiment [4]; 2.43% in experiment [5]; 1.33% in experiment [6]. For the same compound, the inhibition stood at 7.09% in experiment [7], 2.11% in experiment [8], 7.37% in experiment [9] and 1.63% in [10].
In the case of `Cc1cccc(-c2n[nH]cc2-c2ccc3ncccc3n2)n1`, the inhibition in experiment [1] was 2.37%; in experiment [2], -1.18%; in experiment [3] it was 4.2%; in [4] it was 0.3%; in experiment [5] it was -2.95%; in experiment [6], 3.36%. Further, the inhibition in experiment [7] was determined as 7.9%; in experiment [8], 1.72%; in experiment [9] it was 0.72%; in experiment [10], 5.33%.
On to `CC1=C(C(=O)Nc2ccc3[nH]ncc3c2)C(c2ccc3ccccc3c2)CC(=O)N1` (stereo not given), for which the inhibition in experiment [1] came to 70.6%; in [2], 4.02%; in [3], 22%; in experiment [4], 3.09%; in experiment [5], 32.8%; in [6], 2.65%. For the same compound, the inhibition turned out to be 2.84% in [7], 1.47% in experiment [8], 3.14% in experiment [9] and 2.51% in experiment [10].
As to `COc1ccccc1Nc1ncc(-c2ccccc2)o1`, the inhibition stood at 8.83% in experiment [1]; 4.39% in experiment [2]; 11.1% in experiment [3]; 3.63% in experiment [4]; 12.5% in experiment [5]; 8.13% in experiment [6]. In addition, the inhibition was 8.47% in experiment [7], -0.05% in [8], 4.63% in experiment [9] and 6.79% in [10].
Take `CCCN1CCC=C(c2ccc(Nc3nc(Nc4ccccc4C(N)=O)c4cc[nH]c4n3)c(C)c2)C1`: the inhibition in experiment [1] amounted to 32.6%; in [2], 5.03%; in experiment [3], 12.8%; in experiment [4] it was 1.85%; in experiment [5] it was 13.7%; in [6] it was 8.52%. In addition, the inhibition was 14.9% in experiment [7], 6.05% in experiment [8], 35.5% in experiment [9] and 19.2% in experiment [10].
For the compound `CCn1c(-c2nonc2N)nc2cncc(C(=O)N3CCNCC3)c21`, the inhibition in experiment [1] was 2.9%; in [2], 3.66%; in experiment [3] it was 4.51%; in experiment [4], -0.51%; in experiment [5] it was 1.12%; in [6], 10.8%. Moreover, the inhibition is 8.24% in experiment [7], 1.51% in [8], 2.14% in experiment [9] and 3.11% in experiment [10].
With `CC1=C(C(=O)Nc2ccc3[nH]ncc3c2)C(c2ccc(Cl)c(Cl)c2)CC(=O)N1` (stereo not given), the inhibition turned out to be 70.2% in [1]; 1.32% in experiment [2]; 19.5% in experiment [3]; 3.19% in [4]; 28.2% in experiment [5]; 3.78% in experiment [6]. The inhibition was 5.17% in [7], -1.16% in [8], 1.61% in experiment [9] and 2.18% in [10].
Regarding `CS(=O)(=O)CCNCc1nc(-c2ccc3ncnc(Nc4ccc(F)c(Cl)c4)c3c2)cs1`, the inhibition in experiment [1] was 9.04%; in experiment [2], 3.41%; in experiment [3] it was 6.36%; in experiment [4], 2.51%; in [5], -0.59%; in experiment [6], 5.44%. The inhibition in experiment [7] was 27.7%; in experiment [8], 1.34%; in [9] it was 2.52%; in [10], 3.38%.
